This is a sample that favours compounds with a hit; in the whole collection about 2.8% have one here.
bovine MsrA act: bovine methionine sulfoxide reductase A activation | 360,000 tested, 0.3% active | activation, % at 10.6 µM | purified bovine MsrA, absorbance read-out; in the data active = activation above about 7.5%
SMARCA2 activ: activators of SMARCA2 function; MG213 cells, MMTV-luciferase reporter, dexamethasone, overnight; activation, % at 9.1 µM; 370,000 tested, 1% active; AID 652017; in the data active = activation above about 7.8%
proKLK7 act: proKLK7 (human) activation, primary screen. activation, % at 7 µM. P49862. 370,000 tested, 0.9% active. purified proKLK7, EDANS-DABCYL substrate fluorescence; 100% is mature enzyme control, 0% vehicle;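 active = activation above the mean of all tested compounds plus 3 SD, computed per campaign excluding outliers beyond control limits, cut at about 13% in these data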
Target sequence (P49862 whole entry, looked up): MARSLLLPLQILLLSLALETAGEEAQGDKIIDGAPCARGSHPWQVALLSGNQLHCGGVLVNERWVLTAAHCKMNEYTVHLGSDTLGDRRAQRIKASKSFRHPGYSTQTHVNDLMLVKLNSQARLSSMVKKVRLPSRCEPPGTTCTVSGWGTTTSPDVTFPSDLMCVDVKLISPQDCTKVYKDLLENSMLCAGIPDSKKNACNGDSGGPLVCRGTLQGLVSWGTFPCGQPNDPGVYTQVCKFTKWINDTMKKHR
MsrA inh: bovine MsrA inhibition; purified bovine MsrA, absorbance read-out; inhibition, % at 15.5 µM; AID 651718; 360,000 tested, 0.75% active
MsrA conf: bovine MsrA inhibition, confirmed; shares compounds with MsrA inh; purified bovine MsrA, absorbance read-out; inhibition, % at 15.5 µM; 2,300 tested, 41% active;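 note: coupled to thioredoxin reductase with NADPH and selenocystamine and DMSO as substrate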
Each line names hits and unclear results; the compound was inactive in the other large screens (follow-up assays come after a bar, where shown). Cut-off read from the data, not from the text of the source, unless noted: active = inhibition above about 4.5%; inactive = the rest.

COc1ccc(-c2oc3cc(OC(C)=O)cc(OC(C)=O)c3c(=O)c2OC)cc1	none
COc1ccc(-c2nc3ccc(Br)cn3c2Cc2ccsc2)cc1OC	none
Cc1onc(-c2ccccc2)c1C(=O)NCC1CCN(C(=O)C(=O)c2cccs2)CC1	none (no result: bovine MsrA act)
C=CCN1C(=O)[C@H](CC(=O)NCc2ccccc2)[C@@]2(C(=O)OCC)CCCC=C12	none (no result: bovine MsrA act, MsrA inh)
Cc1cc(C)nc(Nc2ncc(O)n2-c2ccc(Br)cc2)n1	MsrA inh 8.1 | MsrA conf inactive
NC(=NCc1ccccc1)NC(=O)OCc1ccccc1	none (no result: bovine MsrA act, MsrA inh)
COc1cc(OC)nc(Oc2cccc(C(F)(F)F)c2)n1	none
CS/C(=C/[N+](=O)[O-])Nc1cccc2c1C(C)CC2(C)C (configuration not stated)	MsrA inh 23 | MsrA conf 20
CC(=O)OC1COC(n2ccc3cc([N+](=O)[O-])ccc32)C(OC(C)=O)C1OC(C)=O (configuration not stated)	MsrA inh 6.0 | MsrA conf inactive
CCCNC(=O)c1cc(C2CCCCN2C(=O)c2cccs2)on1 (configuration not stated)	none
C[C@H]1CNC(=O)c2c(C(=O)N[C@@H](Cc3c[nH]c4ccccc34)C(=O)OC(C)(C)C)ncn21	none
COc1cc(OC)c(OC)cc1/C=N/NC(=S)NCCN1CCOCC1	MsrA inh 5.1 | MsrA conf inactive
Cc1cc(C)nc(Nc2ncc(O)n2-c2ccc(C)c(Cl)c2)n1	MsrA inh 9.1 | MsrA conf 5.4
COc1ccc(Nc2cc3n(c(=O)n2)CCc2cc(OC)c(OC)cc2-3)c(C)c1	MsrA inh 4.9 | MsrA conf inactive
CC1(C)NC(=O)N(CC(=O)Nc2ccc(-n3cnnn3)cc2)C1=O	none
CN(C)c1ccc(/C=N/NC(=O)c2cc(=O)[nH]c3ccccc23)cc1	MsrA inh 7.1 | MsrA conf inactive
Cc1cc(C)c(S(=O)(=O)N2C[C@H]3CON(C)[C@H]3C[C@H]2c2ccc(-n3ccnc3)cc2)c(C)c1	none (no result: bovine MsrA act)
COc1ccc(Nc2ncnc3ccccc23)cc1	none
CCOC(=O)/C(C#N)=C1/C=CN(Cc2ccccc2)C=N1	MsrA inh 7.4 | MsrA conf 5.7
O=C(O)c1cccc(NS(=O)(=O)c2ccc3c(c2)C(=O)c2ccccc2C3=O)c1	MsrA inh 33 | MsrA conf 25
CCN(CC)c1ccc(/C=N/NC(=O)C2CC2)cc1	MsrA inh 5.8 | MsrA conf 5.5
CC(C)[C@@H](NC(=O)OC(C)(C)C)c1cc(C(=O)c2c(-c3ccccc3)[nH]c3ccccc23)c(N)s1	none (no result: bovine MsrA act)
COc1cc(NC(=O)c2cc(-c3ccccc3Cl)on2)cc(OC)c1OC	none
C[C@H](CO)N1C[C@H](C)[C@@H](CN(C)Cc2ccc3c(c2)OCO3)Oc2cc(Br)ccc2S1(=O)=O	none
CCN(CC)c1ccc(/C=N/NC(=O)CNC(=O)/C=C/c2ccco2)cc1	MsrA inh 6.3 | MsrA conf 8.0
CN(C)c1ccc(/C=N/NC(=O)C(=O)N2CCCCCC2)cc1	MsrA inh 4.7 | MsrA conf 5.9
CCOc1ccc(N(C)S(=O)(=O)c2cc(-c3cc(C)no3)ccc2C)cc1	MsrA inh 12 | MsrA conf 11
CN1c2ccsc2C(O)=C(C(=S)Nc2ccc(F)c(Cl)c2)S1(=O)=O	MsrA inh 6.5 | MsrA conf 5.1
CC(CN1CCOCC1)OC(=O)COc1ccc(F)cc1 (configuration not stated)	none
COc1ccc(NC(=O)C2=CC(c3ccc(OC)cc3)=NS(=O)(=O)N2C)cc1	MsrA inh 5.4 | MsrA conf inactive
C=CCn1c(-c2cccn(Cc3ccccc3)c2=O)n[nH]c1=S	none
Cc1cc(C)c2[nH]c(=S)cc(C)c2c1	none
O=C(Cc1ccc(NC(=O)C2CCCN(C(=O)c3ccccc3)C2)cc1)Nc1cccc(C(=O)N2CCCCC2)c1 (configuration not stated)	none (no result: bovine MsrA act)
O=C(N/N=C/C(Cl)=C/c1ccccc1)c1ccncc1	MsrA inh 4.9 | MsrA conf inactive
COC(=O)c1c(C(=O)OC)c(-c2ccc(F)cc2)n2c1CSC2	MsrA inh 5.6 | MsrA conf inactive
CCn1c(O)c(C2=NCCCC2)c2ccccc21	none
COc1cc2c(cc1OC)-c1cc(Nc3ccc4c(c3)OCCO4)nc(=O)n1CC2	MsrA inh 5.1 | MsrA conf inactive
CCOC(=O)c1nnn(-c2nonc2-c2ccccc2)c1C	MsrA inh 19 | MsrA conf 14

Assay outcomes: PubChem, The Scripps Research Institute Molecular Screening Center
